IEC-6 cytotox = kills IEC-6 intestinal cells in KLF5 counter-screen | IEC-6 cytotoxicity, luminescence viability | 0.78% of 290,000 active | inhibition, % at 5 µM | AID 1825; in the data active = inhibition above about 22%;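 note: 0% = plate median of test compound wells and 100% = cytotoxic reference compound wells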
KLF5 inh = suppresses KLF5 promoter-driven expression; DLD-1 KLF5 promoter-luciferase reporter, luminescence; inhibition, % at 5 µM; AID 1700; 0.23% of 290,000 active;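 active = inhibition above a per-plate limit of that plate's mean compound inhibition plus 3 SD, cut at about 60% in these data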;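 note: 0% = DMSO wells and 100% = LY294002 at 200 µM; higher means less KLF5 promoter-driven luciferase light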
Ba/F3 V617F tox = lowers viability of Ba/F3 cells expressing EpoR and JAK2V617F; ATP luminescence; 1.1% of 220,000 active; inhibition, % at 5.6 µM;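 active = inhibition above the campaign mean plus 3 SD over all tested compounds, cut at about 24% in these data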;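 note: cytokine-independent growth of Ba/F3 cells driven by EpoR plus mutant JAK2; 0% = DMSO-treated cells and 100% = JAK inhibitor I control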
APP 5UTR inh = APP translation inhibition; SH-SY5Y APP 5'UTR-luciferase reporter, luminescence; inhibition, % at 2 µM; 0.82% of 190,000 active; AID 1285;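 active = inhibition above a set limit, derived from the sample mean plus 3 SD, cut at about 45% in these data; inconclusive = one replicate passes the limit while the other fails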
aSyn UTR inh = 5' untranslated region of α-synuclein, MLPCN primary screen | inhibition, % (tested at 7.5 µM) | 0.82% of 300,000 active | alpha-synuclein 5'UTR reporter, inhibitor activity; in the data active = inhibition above about 60%; inconclusive = no clear call, values can overlap the other calls;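 note: H4 neuroglioblastoma cells stably carrying SNCA 5'UTR luciferase fusion; 0% = DMSO wells and 100% = positive control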
BaF3 parental = counter-screen for JAK2V617F inhibitors: parental Ba/F3 viability inhibitors | CellTiter-Glo ATP luminescence | 1.1% of 220,000 active | inhibition, % at 5.6 µM;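 active = inhibition above a per-campaign cutoff, the mean inhibition of all tested compounds plus 3 SD, cut at about 27% in these data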;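 note: 0% = DMSO wells and 100% = JAK Inhibitor I control wells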
Numbers without * were called inactive; ? = inconclusive; nt = not tested or not shown. A selection: hits, their analogues and other compounds. The true share with any hit is near 2.1%.

SMILES	IEC-6 cytotox	KLF5 inh	Ba/F3 V617F tox	APP 5UTR inh	aSyn UTR inh	BaF3 parental
COc1ccccc1-c1nc(-c2ccccn2)no1	18	-11	20	-98	77*	23
Cn1c(=O)c2[nH]c(CNCc3ccccc3Cl)nc2n(C)c1=O	5	10	3	4	-7	5
COc1cccc(CN(C)C(=O)CSc2nc3ccccc3[nH]2)c1OC	4	-56	nt	nt	-43	nt
COc1ccc(/C=C2\SC(=S)N(CCC(=O)NCCCn3ccnc3)C2=O)cc1	-5	22	nt	nt	54	nt
CCCc1ccc(-c2ccc(F)c(N)c2)nc1	4	-13	-3	-140	99*	3
COc1ccccc1CCNC(=O)C(=O)NCC1OCCN1S(=O)(=O)c1ccc(OC)c(OC)c1 (configuration not stated)	0	-14	nt	nt	1	nt
CCCCCCCCCCOC(=O)Cn1c(COc2ccccc2OC)[n+](C)c2ccccc21	12	25	nt	nt	81*	nt
CCC(C)[C@H](NC(=O)N1CC(=O)Nc2ccccc21)C(=O)N1CCC(C(=O)O)CC1 (some centres not stated)	-2	6	nt	nt	-12	nt
CCOC(=O)C(C)Oc1cccc2c(=O)n(CC(=O)NCCc3ccccc3)ccc12 (configuration not stated)	-1	6	2	nt	-17	4
CN(C)CC/C=C1\c2ccc(F)cc2Sc2cc(F)c(Cl)cc21	nt	nt	nt	nt	103*	nt
NC(=S)N/N=C/c1cccc(O)c1O	-5	-18	1	-7	-94	8
N#CCNC(=O)C1CC(=O)N(CCc2ccc(F)cc2)C1 (configuration not stated)	-1	-17	nt	nt	-3	nt
CC(C)(C)c1nc2ccc(NS(=O)(=O)c3ccc(F)c(F)c3F)cc2[nH]1	1	2	nt	nt	-6	nt
COc1ccc(/C=C(/C(=O)c2cccs2)N2C=CC=CC2=C(C#N)C#N)cc1	3	-9	-3	82*	-102	-1
CC1c2cc3c(cc2CCN1C(=O)c1cccc(F)c1)OCCCO3 (configuration not stated)	5	-20	nt	nt	-69	nt
NC(=O)CC(NC(=O)c1ccc(Br)cc1)c1ccc(N2CCCCCC2)c([N+](=O)[O-])c1 (configuration not stated)	2	-15	nt	nt	-36	nt
COc1ccc2[nH]c3c(c2c1)CCN1C(=O)N([C@@H](C)C(=O)NC2CCN(Cc4ccccc4)CC2)C(=O)[C@]31C	-1	-14	nt	nt	-14	nt
Cc1cccc(NC(=S)N=Nc2c(O)[nH]c3ccccc23)c1	38*	-12	-2	45*	53	4
CC(C)NC(=O)c1cc(-c2cccs2)nc2ccccc12	-5	-37	nt	nt	1	nt
CCCCCCC(=O)c1c(C)[nH]c(C(=O)OCC)c1C	8	-38	0	-18	-114	41*
CCOc1cc(C(C(=O)NCC2CCCO2)N(C(=O)Cn2nnc3ccccc32)c2ccc(OC)c(OC)c2)ccc1O (configuration not stated)	-2	-20	nt	nt	-13	nt
Brc1ccc2c(c1)C(C1=NCCN1)c1ccccc1CS2 (configuration not stated)	67*	59	74*	94*	42	66*
CC1(C)N=C(N)NC(Nc2ccccc2)=N1	5	5	94*	3	5	98*
CC(C)CC(=O)NC(=S)NNC(=O)c1ccc([N+](=O)[O-])cc1	-1	-23	-4	-8	1	7
O=C(COC(=O)CCc1c[nH]c2ccccc12)NC(c1ccccc1)c1ccccc1	-5	-25	0	13	-20	76*
SMILES	IEC-6 cytotox	KLF5 inh	Ba/F3 V617F tox	APP 5UTR inh	aSyn UTR inh	BaF3 parental
O=C(CN1C(=O)CCC1=O)c1ccc(-c2ccccc2)cc1	-6	-52	-2	-28	-82	3
Cc1ccc2c(c1)c1ccc3c(c1n2C)C(=O)C=CC3=O	4	-10	1	nt	nt	1
O=[N+]([O-])c1ccc2[nH]nc(-c3ccccc3)c2c1	-2	-21	-2	-21	18	8
CN1CCN(CCCC(=O)c2ccc(F)cc2)CC1	-2	-7	1	-3	0	92*
Cc1cccc(CSC(Nc2ccc(F)cc2)=C(C#N)C#N)c1	13	-4	0	48*	32	7
CN1c2ccccc2C(C)(C)[C@]12C=Cc1cc(O)ccc1O2	7	-13	74*	-7	-7	61*
c1ccc(-c2noc(-c3ccc4c(c3)OCO4)n2)nc1	8	-35	26*	30	91*	28*
CCOC(=O)c1[nH]cnc1N=Nc1c(O)ccc2ccccc12	-5	-39	0	52*	91*	6
COC(=O)c1ccccc1NC(=O)CSc1nc(-c2ccco2)cc(C(F)(F)F)n1	-2	-11	-1	73*	nt	5
COc1ccc(S(=O)(=O)Nc2ccc(F)cc2F)cc1C(=O)N1CCOCC1	0	0	nt	nt	6	nt
CC(NC(=O)Nc1nnc(C(F)(F)F)s1)(C(F)(F)F)C(F)(F)F	20	45	37*	1	47	40*
CC1CN(S(=O)(=O)c2ccc(C(=O)Nc3nnc(-c4ccc5c(c4)CCCC5)o3)cc2)CC(C)O1 (configuration not stated)	5	-26	1	14	76*	7
COC(=O)c1c(NC(=O)c2nc3ccccc3s2)sc2c1CC(C)(C)NC2(C)C	1	-29	-1	5	104*	-4
COCCC(=O)N1CCC(Oc2ccc(C(=O)NCCn3cccn3)cc2)CC1	5	-27	nt	nt	1	nt
CC1(C)Cc2cccc(OCC(=O)Nc3ccccc3F)c2O1	nt	nt	nt	nt	8	nt
O=C(c1ccco1)N(Cc1cc2ccccc2[nH]c1=O)C1CCCCC1	2	5	-5	-14	13	-4
C/C(=N\NC(=O)C(c1ccccc1)c1ccccc1)c1ccc(O)cc1	-1	-12	nt	nt	3	nt
COc1ccc2[nH]c(C(=O)N/N=C/c3ccccc3OC)cc2c1	5	29	nt	nt	-119	nt
O=C(NCCN1C(=O)S/C(=C\c2ccc(OC(F)F)cc2)C1=O)c1cnccn1	19	38	0	76*	50	5
CC(NC(=O)c1ccccc1Br)c1nnc(SCC(=O)NC2=NCCS2)n1C (configuration not stated)	5	0	nt	nt	-14	nt
COc1cccc(/C=N/NC(=O)CNC(=O)c2ccc3c(c2)OCCO3)c1O	-5	0	-2	5	27	6
CCOC(=O)c1sc(NC(=O)C2CC(=O)N(c3ccc(OCC)cc3)C2)nc1C (configuration not stated)	1	-13	nt	nt	17	nt
CC(=O)Nc1ccc(NC(=S)NC(=O)/C=C/c2ccc(Cl)cc2)cc1	1	8	-3	8	-75	-1
COc1ccc(-c2ncncc2-c2csc(C)n2)c(O)c1OC	-2	-19	-2	0	-4	3
O=C(CSc1c2c(nc3cc(Cl)ccc13)CCCC2)NCc1ccco1	0	-30	-4	-8	-2	0
CCOC(=O)C1=C(N)n2c(s/c(=C\c3ccncc3)c2=O)=C(C(=O)OCC)C1c1ccncc1 (configuration not stated)	4	-1	-1	7	2	10
Cc1cnc(NC(=O)CSc2ccc(Cl)cc2)s1	3	-15	-2	-13	-11	-1
CCN1/C(=C/c2ccc3cc(C)ccc3[n+]2C)Sc2ccc3sccc3c21	16	-12	78*	20	nt	62*
C#CC[N+](C)(C)CC#Cc1ccc(C)cc1	-4	12	41*	-4	21	37*
